This note sets out measurements from PubChem BioAssay.

The structures appear in SMILES notation. Results filed as inconclusive are left out. The source made the active and inactive calls. Unless noted, cut-off not given; nearly all actives show AC50 up to about 26 µM.

Assay [1] in a line: viability loss in pontine glioma line – cell-based, SU-DIPG-XVII, MIPE5.0, CellTiter-Glo, qHTS, dose response (AID 1347060).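 On AC50: cells exposed to compound for 48 hours before viability readout.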 To be noted: CellTiter-Glo ATP luminescence. A general note: ATP-based viability assays read luminescence as a measure of living cells.
A short description of assay [2]: viability loss in pontine glioma line – cell-based, SU-DIPG-XIII, MIPE4.0, CellTiter-Glo, qHTS, dose response (AID 1347061; cut-off not given, nearly all actives have AC50 up to about 37 µM;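 further: cells exposed to compound for 48 hours before readout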). To be noted: CellTiter-Glo ATP luminescence.
Assay [3] in a line: viability loss in pontine glioma line – cell-based, JHH-DIPG-1, MIPE4.0, CellTiter-Glo, qHTS, dose response (AID 1347062; cut-off not given, nearly all actives have AC50 up to about 27 µM;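 on AC50: cells exposed to compound for two days before readout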). As to conditions: JHH-DIPG-1 viability, CellTiter-Glo ATP luminescence.
Assay [4] is described as follows: viability loss in pontine glioma line – cell-based, SU-DIPG-XXV, MIPE5.0, CellTiter-Glo, qHTS, dose response (AID 1347065).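 Further: cells exposed to compound for 48 hours before ATP readout.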 As to conditions: CellTiter-Glo ATP luminescence.
Assay [5] in a line: growth inhibition of DIPG cells – cell-based, MIPE4.0 library, CellTiter-Glo luminescence, qHTS (AID 1347066; cut-off not given, nearly all actives have AC50 up to about 30 µM;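 further: cells exposed to compound for 48 hours before readout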). As to conditions: SU-DIPG-VI viability, CellTiter-Glo ATP luminescence.
The nature of assay [6]: JHH-DIPG-1 glioma cell viability, MIPE5.0 library, CellTiter-Glo luminescence, qHTS (AID 1347067).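 Further: cells exposed to compound for 48 hours before readout.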 To be noted: JHH-DIPG-1 glioma viability, CellTiter-Glo ATP luminescence.
Assay [7] is described as follows: growth inhibition of DIPG cells – cell-based, MIPE5.0 library, qHTS (AID 1347068; cut-off not given, nearly all actives have IC50 up to about 30 µM). To be noted: SU-DIPG-XXV viability.
A short description of assay [8]: viability loss with induced miR-34 in A549 – imaging, A549 dox-inducible miR-34, nuclei and caspase counts, primary screen (AID 1347080;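 active means compounds whose cell count with miR-34 switched on is under 0.7 times the count with it off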). As to conditions: A549 miR-34 inducible, Hoechst nuclei count, 48 h.
The nature of assay [9]: MELAS cybrid and Rieske KO viability enhancers – cell-based, MELAS cybrids, Rieske KO mouse fibroblasts, CellTiter-Glo, primary screen (AID 1508586;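 active means mean z-score across replicates of 1.96 or higher in either the MELAS or the Rieske mutant cell line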;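 further: z relative to plate mean and SD of compound and empty wells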). To be noted: low glucose.
Assay [10] is described as follows: viability loss in pontine glioma line – cell-based, SU-DIPG-IV, MIPE4.0, CellTiter-Glo, qHTS, dose response (AID 1347063; cut-off not given, nearly all actives have AC50 up to about 30 µM;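 further: compound exposure lasted 48 hours before the viability readout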). As to conditions: CellTiter-Glo ATP luminescence.
Assay [11] in a line: viability loss in pontine glioma line – cell-based, SU-DIPG-XIII, MIPE5.0, CellTiter-Glo, qHTS, dose response (AID 1347064; cut-off not given, nearly all actives have AC50 up to about 23 µM;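 further: cells exposed to compound for 48 hours before the viability read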). To be noted: CellTiter-Glo ATP luminescence.

For orientation: AC50 means the concentration giving half of the maximal activity seen. Consider `CC1(C)S[C@H]2[C@H](NC(=O)[C@@H](N)c3ccc(O)cc3)C(=O)N2[C@H]1C(=O)O`, for which the outcome in assay [1], in assay [4], in assay [5], in assay [6] and in assay [7] was inactive. In addition, the AC50 in assay [2] is 23500 nM (active); in [3], 1320 nM (active).
Turning to `COc1ccc(-n2c(C)c([N+](=O)[O-])c3ccc(O)cc32)cc1`, the compound was classed as inactive in [1], in [3], in assay [4], in [5], in assay [6] and in assay [7]. In assay [2], the concentration at half-maximal activity (AC50) is 4690 nM (active). In addition, the fold change is 0.881 (inactive) in [8] (stronger effect = lower value, cell number ratio, induced over uninduced) and 0.334 in assay [8] (measured here: relative caspase fold change +Dox/-Dox). The cell count in assay [8] (measured here: total cells with miR-34 induction, stronger effect = lower value) was 6450; in assay [8] (measured here: total cells without miR-34 induction), 7330. The z-score was 0.252 (inactive) in assay [9] (MELAS cybrid survival, CellTiter-Glo 48 h, stronger effect = higher value) and -3.43 in [9] (Rieske KO mouse fibroblast survival, CellTiter-Glo 72 h).
On to `Cc1c(CN2CCN(S(C)(=O)=O)CC2)sc2c(N3CCOCC3)nc(-c3cnc(N)nc3)nc12`, for which the AC50 in assay [1] was 661 nM (active); in assay [2], 332 nM (active); in [10] it was 23.5 nM (active); in assay [11], 525 nM (active); in assay [4], 166 nM (active); in assay [5] it was 526 nM (active). In addition, the AC50 in assay [6] was 1050 nM (active).
Take `Nc1nc(NCCNc2ncc(-n3ccnc3)c(-c3ccc(Cl)cc3Cl)n2)ccc1[N+](=O)[O-]`: the AC50 is 11800 nM (active) in assay [1]; 5260 nM (active) in assay [10]; 13200 nM (active) in [11]; 8330 nM (active) in [4]; 11800 nM (active) in assay [6]. For the same compound, the outcome in [2] and in assay [7] was inactive.
